PubChem BioAssay AID1822 (The Scripps Research Institute Molecular Screening Center, 2009)
Out of some 290,000 compounds screened, about 3,500 (1.2%) were called active. Shown is part of a subset that was picked to be rich in actives. Values without a mark were called inactive.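 Rule for the calls: active = inhibition above the campaign mean inhibition over all tested compounds plus 3 SD (cut at about 28% in these data); inactive = the rest.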

These compounds were tested on M18 aspartyl aminopeptidase (Plasmodium falciparum 3D7) (assay: PfM18AAP inhibitors, malaria aminopeptidase, primary screen, biochemical, QFRET, recombinant enzyme (AID 1822;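 note: 0% = plate median of test compound wells and 100% = 2 mM ZnCl2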)). Conditions: H-Glu-NHMec fluorogenic cleavage, at 7.35 µM, stronger effect = higher value.

SMILES	inhibition
CCn1ccnc1CNC(=O)CC1C(=O)NCCN1Cc1ccc(F)cc1Cl (stereo unspecified)	33.7% (active)
O=C(NCc1cccnc1)C12CC3CC(CC(C3)C1)C2	-7.72%
Cc1ccsc1/C=N/Nc1ccc(Cl)nn1	38.9% (active)
CC(=O)Oc1ccc(N(C(C)=O)S(=O)(=O)c2ccc3ccccc3c2)cc1Br	-1.42%
CC(C)(C)NC(=O)C(c1ccncc1)N(C(=O)CNC(=O)c1ccco1)c1ccc2c(c1)OCO2 (stereo unspecified)	35% (active)
CCn1cc(CCC(=O)NCc2ccc(F)cc2)c2ccccc21	-10.5%
O=C(N/N=C/c1ccc(OC(=O)c2ccccc2Cl)cc1)c1ccc(O)cc1	8.47%
[2H]C(CCOS(N)(=O)=O)c1ccccc1 (stereo unspecified)	-1.1%
Brc1ccccc1/C=N/Nc1nc2ccccc2o1	-0.38%
COc1cccc2sc(Nc3nc(C)c(C(C)=O)s3)nc12	7.92%
CCCCN(Cc1ccccc1)C(=O)C1CCN(Cc2sccc2C)CC1	10.9%
CCCCNc1ccc(C(=O)Nc2cccc(C)n2)cc1[N+](=O)[O-]	-6.29%
CC1CCC(NS(=O)(=O)c2ccc3c(c2)n(C)c(=O)c(=O)n3C)CC1 (stereo unspecified)	-14%
O=C(CSC1=Nc2ccccc2C2=NC(CC(=O)NCc3ccco3)C(=O)N12)NCc1ccco1 (stereo unspecified)	7.17%
COc1ccc(Cl)cc1S(=O)(=O)N1CCN(CC(=O)C(C)(C)C)CC1	-1.35%
CCOC(=O)c1c(/N=C/C2C(=O)CC(C)(C)CC2=O)sc(C)c1C	28.8% (active)
O=C(N/C(=C\c1ccc([N+](=O)[O-])cc1)C(=O)N1CCOCC1)c1cccc(Br)c1	0.07%
CCOc1ccc(C(=O)Nc2cccc(SC)c2)cc1	-1.4%
Cc1ccc(C(=O)Cn2cc([N+](=O)[O-])nc2C)cc1	1.83%
COC(=O)c1ccc(NC(=O)CSc2nc(N)c(NC(=O)c3ccc(Br)o3)c(=O)[nH]2)cc1	0.86%
Cc1ccc(Nc2nnc(SCC(=O)c3cc4ccccc4o3)s2)cc1C	6.69%
O=C(Nn1cnnc1)c1ccc([N+](=O)[O-])cc1	30.2% (active)
CC(=O)N(C)c1ccc(NC(=O)C(F)(F)F)cc1	-1.27%
O=C(CSc1nc(-c2ccccc2)cs1)Nc1cccc([N+](=O)[O-])c1	1.5%
Cc1cc(C)cc(Oc2c(C(F)(F)F)oc3cc(OCC(=O)O)ccc3c2=O)c1	0.89%
O=C1CCN(CCc2ccccc2)CCN1CCOc1ccccc1	1.32%
